Sampled rows, rich in hits. Any-hit rate of the full collection: about 4.2%.
Sfp PPTase inh – inhibitors of Bacillus subtilis Sfp phosphopantetheinyl transferase; Q9F4F7; Biochemical Sfp PPTase activity, qHTS; Potency, µM, for the others: largest response in the series, negative = inhibition, hits mostly inhibitors; 310,000 tested, 3.5% active;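 note: the enzyme is Sfp with the accession as filed and its product quenches rhodamine fluorescence; 0% = enzyme reaction without inhibitor and -100% = no enzyme wells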
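After 15 min at room temperature with compound, 15 nM Sfp received 5 uM rhodamine-CoA plus 12.5 uM BHQ-2-ybbR (50 mM Hepes pH 7.6, 10 mM MgCl2). Rate came from the fluorescence difference over 30 min, ex 525/em 598 nm.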
VDR inhibitor – inhibitors of human vitamin D receptor | VDR-SRC2-3 peptide fluorescence polarization, 2 h | 400,000 tested, 0.93% active | AID 504847 | P11473 | Potency, µM, for the others: max response, negative = inhibition, actives largely listed as inhibitors
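Signal is fluorescence polarization, reporting how far test compounds block the interaction of VDR with the SRC2-3 coregulator peptide after a 2 h room-temperature incubation.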
12-LOX inh – ALOX12 (human) lipoxygenase inhibition. purified 12hLO, xylenol orange hydroperoxide absorbance. Potency, µM (doses to about 108 µM), for the others: top-dose activity change, negative = inhibition, actives largely listed as inhibitors. P18054. 580,000 tested, 1.1% active. AID 1671190
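Purified human 12hLO at 150 nM in 25 mM Hepes, 0.01% Triton X-100, pH 7.0, preincubated 15 min at room temperature with compound. Reaction started with 40 uM arachidonic acid, 30 min at room temperature. Hydroperoxide measured by Fe-xylenol orange, 573/405 nm absorbance ratio.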
PLK1 PBD inh – inhibitors of human PLK1 polo-box domain binding. AID 720504. 360,000 tested, 2.8% active. Potency, µM, for inactives: max response, negative = inhibition, most hits filed as inhibitors. Plk1 PBD binding of FITC phosphopeptide, fluorescence polarization; note: series mostly up to about 57 µM; nearly all actives have a fitted effect of over 65% in size
* = called active by the depositor; [ ] = dose if it differs, or a comment. Calls come from the whole dose curve; as a rule, active = well fitted curve in the direction sought with a large enough effect; inconclusive = small, poorly fitted or top-dose-only effect, or another doubt; inactive = no such curve, though single readings can be large; an effect the other way counts as inactive or inconclusive. Unless noted, % is set by controls: 0 for no effect and ±100 for the full control effect; potency is the fitted concentration of half-maximal effect.

O=C1Nc2ccccc2C1Cc1nc2ccccc2c(=O)n1-c1ccccc1 (configuration not stated) was read as Sfp PPTase inh -5.0%, VDR inhibitor inconclusive, 12-LOX inh -6.0% and PLK1 PBD inh 21.2µM*.
Screening O=C(NC1CCCCC1)N1Cc2ccccc2-n2nncc2C1 returned VDR inhibitor 6.2%, 12-LOX inh 10.5% and PLK1 PBD inh -7.7%.
Screening O=C(O)[C@@H]1CCN1 returned VDR inhibitor -10.4% and 12-LOX inh 25.1µM*.
c1cnc2c(c1)NC1(CCCNC1)C(=NC1CCCC1)N2 (configuration not stated) was read as 12-LOX inh 186.4%.
`CC(C)C(OC(=O)c1ccco1)C(=O)NCc1ccco1` (configuration not stated) gave Sfp PPTase inh 1.6%, VDR inhibitor -27.5%, 12-LOX inh -3.2% and PLK1 PBD inh 26.7µM*.
Screening COC(=O)OCC12CCC(O1)C1(C)C(=O)OCC21 (configuration not stated) returned Sfp PPTase inh 13.1%, VDR inhibitor inconclusive, 12-LOX inh -5.8% and PLK1 PBD inh 23.8µM*.
COP(=S)(OC)SCn1nnc2ccccc2c1=O was read as Sfp PPTase inh 22.4µM*, VDR inhibitor 22.4µM*, 12-LOX inh inconclusive and PLK1 PBD inh 8.44µM*.
C(=C\c1ccccc1)/CN1CCN(CCOC(c2ccccc2)c2ccccc2)CC1 was read as Sfp PPTase inh 56.2µM*, VDR inhibitor -10.3% and 12-LOX inh inconclusive.
Screening Cc1cc(C)n(CCOC(=O)C2C(C=C(Cl)Cl)C2(C)C)n1 (configuration not stated) returned Sfp PPTase inh 8.2%, VDR inhibitor 36.0%, 12-LOX inh inconclusive and PLK1 PBD inh -11.2%.
For CCOC(=O)Cn1cc(C=C2C(=O)N(C)C(=O)N(C)C2=O)c2ccccc21 the results were Sfp PPTase inh -12.1%, VDR inhibitor -2.6%, 12-LOX inh -4.4% and PLK1 PBD inh inconclusive.
`Oc1ccc2c3c1O[C@H]1c4c(c5ccccc5n4Cc4ccccc4)C[C@]4(O)[C@H](C2)N(CC2CC2)CC[C@@]314` gave Sfp PPTase inh -10.4%, VDR inhibitor inconclusive and 12-LOX inh 0.0%.
CC1=C(C(=O)O)N2C(=O)[C@@H](NC(=O)CCCC(=O)O)[C@H]2SC1 was read as Sfp PPTase inh 5.01µM*, VDR inhibitor -19.7%, 12-LOX inh -21.8% and PLK1 PBD inh -25.6%.
Screening CSc1ccc(CN2CCN(C(=O)Cc3ccccc3)CC2)cc1 returned VDR inhibitor -8.5%, 12-LOX inh 25.9% and PLK1 PBD inh -12.7%.
C#CCOc1ccc(OC)cc1C(c1c(C)[nH][nH]c1=O)c1c(C)[nH][nH]c1=O was read as Sfp PPTase inh -2.6%, VDR inhibitor inconclusive and PLK1 PBD inh 21.2µM*.
S=P(NC1CCCCC1)(N1CC1)N1CC1 was read as Sfp PPTase inh inconclusive, VDR inhibitor -13.3%, 12-LOX inh 8.4% and PLK1 PBD inh inconclusive.
CS(=O)(=O)N1C[C@H]2CCN(Cc3ccncc3F)C[C@H]21 was read as 12-LOX inh 41.5%.
O=C(CCCN1CCC2(CC1)C(=O)N(Cc1cccc(F)c1)CN2c1ccccc1)c1ccc(F)cc1 was read as Sfp PPTase inh 70.8µM*, VDR inhibitor inconclusive and 12-LOX inh inconclusive.
Screening COc1cc2c(cc1OC1CCCC1)NC(=O)C21CCN(Cc2ccccc2O)CC1 returned 12-LOX inh -1.2%[176 µM].
Cc1c(N=Nc2c(O)[nH]c(=O)[nH]c2=O)c(=O)n(-c2ccccc2)n1C was read as Sfp PPTase inh 44.7µM*, VDR inhibitor -0.3%, 12-LOX inh -9.1% and PLK1 PBD inh 0.9%.
Screening C=CCN1C(=O)/C(=C\c2ccc(N3CCOCC3)o2)C(=O)NC1=S returned Sfp PPTase inh 56.2µM*, VDR inhibitor -20.2%, 12-LOX inh inconclusive and PLK1 PBD inh 75.4%.
CCCCC1C(=O)NC(=S)N(C)C1=O (configuration not stated) was read as VDR inhibitor inconclusive, 12-LOX inh inconclusive and PLK1 PBD inh -12.0%.
O=C(Oc1ccccc1)N1CCC2(CCN(Cc3ccncc3)CC2)CC1 was read as Sfp PPTase inh 17.6%, VDR inhibitor -2.0% and 12-LOX inh -4.3%[57.4 µM].
CCn1c(-c2nn(-c3ccccc3)ccc2=O)n[nH]c1=S was read as Sfp PPTase inh 56.2µM*, VDR inhibitor 2.5%, 12-LOX inh -14.4% and PLK1 PBD inh -16.4%.

Bioassay records from PubChem BioAssay.
